What all share (assay): NCI-60 one-dose screen, 48 h (100 = growth as untreated, 0 = no growth, -100 = all killed)
One experiment has as its system HOP-62 NSCLC. To be noted: 10 µM unless noted.
For another experiment, the system named is NCI-H460 lung. Particulars: 10 µM unless noted.
The test system of the next experiment is HOP-92 NSCLC. To be noted: 10 µM unless noted.
A further experiment has as its system NCI-H522 lung. To be noted: 10 µM.
A further experiment deals with A549/ATCC NSCLC. To be noted: 10 µM unless noted.
The subject of another experiment is 786-0 renal. To be noted: 10 µM unless noted.
The next experiment relates to COLO 205 colon. Particulars: 10 µM unless noted.
Another experiment deals with NCI-H322M lung. To be noted: 10 µM unless noted.

This is part of a sample that, as a whole, favours compounds with a hit. Of some 83,000 tested, about 20% had one in any assay.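 In brief: 96-well plates, 48 h treatment, single concentration, percent growth endpoint.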 A number with no mark means an inactive call. Calls of active or inactive are those of the source. Rule for the calls: active = growth percent below 10; inactive = the rest.

On to `COc1cc(-c2nc3ccccc3o2)cc(CN2CCN(c3ccccc3)CC2)c1O`, for which the growth is 47.1% in the experiment with HOP-62 NSCLC; 51% with NCI-H460 lung; 81.8% with HOP-92 NSCLC; 58.4% in the experiment on NCI-H522 lung; 30.2% with A549/ATCC NSCLC; 90.2% in the experiment with 786-0 renal. Further, the growth with COLO 205 colon was 117%.

Take `O=C1NC(=O)C(CSc2ccccc2)(c2ccccc2)N1` (stereo not given): the growth was 86.5% in the experiment on NCI-H322M lung; 97.3% in the experiment with HOP-62 NSCLC; 118% with NCI-H460 lung; 92.4% in the experiment on A549/ATCC NSCLC; 103% in the experiment on 786-0 renal; 98% in the experiment on COLO 205 colon.

As for `O=c1nc(NO)[nH]c(=O)n1Cc1ccc(F)cc1`, the growth in the experiment on NCI-H322M lung was 98.8%; in the experiment with HOP-62 NSCLC, 107%; in the experiment on NCI-H460 lung, 102%; in the experiment on A549/ATCC NSCLC, 104%; in the experiment on 786-0 renal, 101%; in the experiment on COLO 205 colon it was 118%.

Consider `CCCCOC(=O)C1OC(Oc2ccc3c(C)cc(=O)oc3c2)[C@@H](OC(C)=O)C(OC(C)=O)C1OC(C)=O` (stereo not given in full), for which the growth in the experiment with NCI-H322M lung is 104%; in the experiment with HOP-62 NSCLC it was 98.7%; with HOP-92 NSCLC it was 98.3%; in the experiment with NCI-H522 lung it was 88.8%; in the experiment on A549/ATCC NSCLC, 96.3%; with 786-0 renal, 98.5%.

In the case of `COC(=O)c1ccc(C(=O)Nc2ccccc2N)cc1`, the growth in the experiment on NCI-H322M lung is 66.5%; in the experiment on HOP-62 NSCLC, 95%; with NCI-H460 lung, 63.3%; in the experiment on NCI-H522 lung, 75.1%; in the experiment on A549/ATCC NSCLC, 94.7%; in the experiment with 786-0 renal it was 80.8%. Moreover, the growth in the experiment on COLO 205 colon is 106%.

Turning to `COc1ccc(C2SC(C)C(=O)N2CCc2cccs2)cc1OC` (stereo not given), the growth in the experiment on NCI-H322M lung is 91.7%; in the experiment with HOP-62 NSCLC it was 94.5%; in the experiment with NCI-H460 lung, 90.3%; in the experiment with NCI-H522 lung it was 66.2%; in the experiment on A549/ATCC NSCLC, 80.6%; in the experiment on 786-0 renal it was 92%. In addition, in the experiment with COLO 205 colon, the growth was 93.9%.

In the case of `FCOC(C(F)(F)F)C(F)(F)F`, the growth with NCI-H322M lung was 97.5%; in the experiment with HOP-62 NSCLC, 114%; in the experiment with NCI-H460 lung, 111%; with NCI-H522 lung, 96.6%; in the experiment with A549/ATCC NSCLC it was 99.1%; in the experiment on 786-0 renal, 97.7%. Also, the growth in the experiment with COLO 205 colon was 117%.

With `Cn1c(=O)c(S(=O)(=O)c2ccccc2)cc2ccc3c(cnn3-c3ccc(Cl)cc3)c21`, the growth in the experiment with HOP-62 NSCLC was 87.3%; with NCI-H460 lung, 80.7%; in the experiment on HOP-92 NSCLC it was 39.8%; in the experiment with NCI-H522 lung it was -18.9% (active); in the experiment on A549/ATCC NSCLC, 65.5%; in the experiment on 786-0 renal, 51.3%. In the experiment with COLO 205 colon, the growth is 100%.

Regarding `CC(=O)Nc1ccc(S(=O)(=O)N/N=C\c2ccc(Cl)c(Cl)c2)cc1`, the growth was 100% in the experiment on HOP-62 NSCLC; 101% with NCI-H460 lung; 93.8% in the experiment on A549/ATCC NSCLC; 113% in the experiment on 786-0 renal; 109% in the experiment with COLO 205 colon.

For `O=C(O)CCN1CCN(c2cccc(Cl)c2)CC1`, the growth with HOP-62 NSCLC was 97%; with NCI-H460 lung it was 106%; with HOP-92 NSCLC it was 110%; in the experiment on NCI-H522 lung it was 127%; in the experiment with A549/ATCC NSCLC it was 95.9%; in the experiment on 786-0 renal, 104%. Further, the growth in the experiment on COLO 205 colon was 111%.

For the compound `Cc1cc(C)c(S(=O)O)c(C)c1`, the growth in the experiment with NCI-H322M lung is 124%; with NCI-H460 lung it was 109%; in the experiment with HOP-92 NSCLC it was 93.1%; in the experiment on NCI-H522 lung, 101%; with A549/ATCC NSCLC, 109%; in the experiment with 786-0 renal, 112%. Besides, the growth in the experiment with COLO 205 colon was 126%.

As for `COc1ccc(-n2ncc3c4nc(OC)c(S(=O)(=O)c5ccccc5)cc4ccc32)cc1`, the growth with HOP-62 NSCLC was 47.5%; in the experiment on NCI-H460 lung it was 78.9%; in the experiment with HOP-92 NSCLC, 26.7%; in the experiment on NCI-H522 lung it was 61.3%; in the experiment on A549/ATCC NSCLC it was 71.3%; in the experiment on 786-0 renal, 47.2%. For the same compound, the growth in the experiment on COLO 205 colon was 96.6%.

Turning to `Clc1nc(-c2ccccn2)nc2sc3c(c12)CCCCCC3`, the growth in the experiment on NCI-H322M lung is 84.5%; in the experiment with HOP-62 NSCLC it was 86.6%; in the experiment with NCI-H460 lung it was 90.9%; in the experiment with A549/ATCC NSCLC, 99.8%; with 786-0 renal it was 98.4%; in the experiment on COLO 205 colon, 115%.

Consider `O=C(c1ccccc1)C(Br)C(Br)c1cccc([N+](=O)[O-])c1` (stereo not given), for which the growth is 101% in the experiment with NCI-H322M lung; 90.2% with NCI-H460 lung; 65.1% with HOP-92 NSCLC; -68.8% (active) with NCI-H522 lung; 92.7% in the experiment with A549/ATCC NSCLC; 90.1% with 786-0 renal. In the experiment with COLO 205 colon, the growth was -95% (active).

As for `O=C1c2[nH]cc(CN[C@@H]3CCCN3)c2C(=O)c2c1c(O)c1ccccc1c2O`, the growth was -95% (active) in the experiment with NCI-H322M lung; -100% (active) with HOP-62 NSCLC; -92.6% (active) with NCI-H460 lung; -85.1% (active) with NCI-H522 lung; -93.1% (active) in the experiment with A549/ATCC NSCLC; -83.1% (active) in the experiment with 786-0 renal. In the experiment with COLO 205 colon, the growth was -79.8% (active).

For the compound `CN1CCN(C)c2cncc(Br)c2C1=O`, the growth with HOP-62 NSCLC is 110%; in the experiment with NCI-H460 lung, 105%; with HOP-92 NSCLC, 91.8%; in the experiment with NCI-H522 lung it was 93.5%; in the experiment on A549/ATCC NSCLC, 104%; with COLO 205 colon it was 108%.

These data come from PubChem BioAssay (NCI).
